Results as given in PubChem BioAssay AID652115 (Broad Institute, 2013).
In all, about 330,000 compounds went through this assay and about 3,800 (1.2%) were called active. Rule as the data show it: active = inhibition above about 15%; inconclusive = no clear call, values can overlap the other calls; inactive = below that. The full list was thinned out, with actives kept by preference.

molecular target: NAD-dependent protein deacylase sirtuin-5, mitochondrial (Homo sapiens) (UniProt Q9NXA8); experiment: SIRT5 desuccinylase inhibitors, primary screen, biochemical, fluorescence imaging, single point, set 5 (AID 652115); details: Purified SirT5, succinyl-peptide AMC, trypsin-coupled fluorescence; at 15 µM; hits give high values
Sequence (Q9NXA8 whole entry, looked up): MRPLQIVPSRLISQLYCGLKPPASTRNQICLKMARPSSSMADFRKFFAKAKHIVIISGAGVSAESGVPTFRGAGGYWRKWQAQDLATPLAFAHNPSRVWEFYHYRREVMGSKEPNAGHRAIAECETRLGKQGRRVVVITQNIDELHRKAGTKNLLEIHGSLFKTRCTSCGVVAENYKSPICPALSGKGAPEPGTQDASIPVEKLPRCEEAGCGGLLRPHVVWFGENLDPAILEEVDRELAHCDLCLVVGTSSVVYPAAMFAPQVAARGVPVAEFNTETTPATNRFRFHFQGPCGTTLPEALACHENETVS

inhibition, inactive:
CN(C)[C@@H]1C(=O)C(C(N)=O)=C(O)[C@@]2(O)C(=O)C3=C(O)c4c(O)ccc(Cl)c4[C@@H](O)[C@H]3C[C@@H]12 6.39%, COc1ccc(C[C@@H]2CCc3cnnn3COC[C@H](c3ccccc3)NC2=O)cc1 2.11%, C[C@@H]1CN([C@@H](C)CO)C(=O)c2ccccc2-c2ccccc2CO[C@H]1CN(C)C(=O)Nc1ccccc1 -1.46%, C[C@H](CO)N1C[C@H](C)[C@@H](CN(C)C(=O)c2ccncc2)Oc2cc(/C=C/c3ccccc3)ccc2S1(=O)=O 0.659%, O=C(C[C@@H]1CC[C@@H](NS(=O)(=O)c2ccc(F)cc2)[C@H](CO)O1)NCc1ccc(Cl)c(Cl)c1 -7.51%, COc1ccc2c3c([nH]c2c1)[C@H](CO)N(C(=O)c1ccncc1)CC31CCN(C(=O)c2ccncc2)CC1 12.6%, Cc1ccc(-c2cnc3c(c2)C(=O)N([C@@H](C)CO)C[C@H](C)[C@H](CN(C)C(=O)c2cccnc2)O3)cc1 1.09%, COc1ccc(NC(=O)N2C[C@H](O)COC[C@H]3O[C@@H](CC(=O)NC4Cc5ccccc5C4)CC[C@@H]32)cc1 -1.07%, COCC(=O)N1[C@H](CO)[C@@H](c2ccccc2)[C@H]1CN(C)C(=O)c1ccncc1 3.21%, CCCNC(=O)CCc1c(C)nc2c(c(C)nn2-c2ccccc2)c1C -2.55%, N#C[C@@H]1[C@@H](c2ccccc2C2=CCCC2)[C@H](CO)N1C(=O)NC1CCCC1 1.76%, C[C@H]1CN([C@@H](C)CO)C(=O)c2cc(NC(=O)Cc3cn(C)c4ccccc34)ccc2O[C@H]1CN(C)Cc1ccc(Cl)c(Cl)c1 7.81%

inhibition, active:
Cc1ccccc1NC(=O)CN1C(=O)N/C(=C\c2cccn2-c2cccc(C(=O)O)c2)C1=O 18.5%, O=c1ccc2c(-c3ccccc3S(=O)(=O)O)c3ccc(O)c(O)c3oc-2c1O 15.8%, COCC(=O)N1[C@H](CO)[C@@H](c2ccccc2)C12CN(Cc1cc(F)ccc1F)C2 19%, CCN(CC(=O)NC1CCS(=O)(=O)C1)S(=O)(=O)c1ccccc1 (configuration not stated) 20.8%
